Screens deposited in PubChem by National Center for Advancing Translational Sciences (NCATS).
DRD3 agonist = D3 dopamine receptor (human) agonism; P35462; D3R DiscoveRx beta-arrestin cells, luminescence, 90 min; max activation, %; 410,000 compounds, 0.58% hits; in the data active means max activation above about 30%; further: 0% is about no effect
Target sequence (P35462 whole entry, looked up): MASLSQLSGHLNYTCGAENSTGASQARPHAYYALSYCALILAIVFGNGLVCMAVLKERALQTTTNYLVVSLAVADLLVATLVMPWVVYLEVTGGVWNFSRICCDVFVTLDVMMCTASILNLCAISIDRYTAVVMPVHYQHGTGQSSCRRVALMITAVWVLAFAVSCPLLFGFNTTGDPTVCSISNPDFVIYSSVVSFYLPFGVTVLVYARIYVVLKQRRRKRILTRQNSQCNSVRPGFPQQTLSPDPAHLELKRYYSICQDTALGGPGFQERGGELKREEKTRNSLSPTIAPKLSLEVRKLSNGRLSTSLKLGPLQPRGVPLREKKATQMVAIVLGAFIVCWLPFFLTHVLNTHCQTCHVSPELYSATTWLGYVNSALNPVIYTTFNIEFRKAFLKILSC
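Agonist-mode cell screen: cells plated at 1500/well and incubated overnight at 37 °C, then exposed to library compounds for 90 min at 37 °C. Detection reagent was added for 30–60 min at room temperature, and luminescence was read.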
IL1B secr inh = blocks inflammasome-driven IL-1 beta release; THP-1 LPS/ATP IL-1B secretion, AlphaLISA, 16 h; hits give low values; activity change, % at 57.5 µM; 360,000 compounds, 4.7% hits; AID 743279; in the data active means activity change below about -50%; inconclusive means mostly about -30% to -49%; further: on the % scale 0 is the no-effect control and ±100 the full control effect
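Secreted IL-1B measured by AlphaLISA bead assay after 16 h compound exposure of THP-1 cells; compounds (final up to 57.5 uM) added 1 h before LPS (250 ng/mL) and ATP (1.25 mM) stimulation; lower signal means less secretion.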
TDP1 cell noCPT = qHTS for Inhibitors of human tyrosyl-DNA phosphodiesterase 1 (TDP1): qHTS in cells in absence of CPT; Potency, µM (series often up to 46.2 µM), for inactives: at the top dose activity change, negative = growth inhibition, actives largely listed as inhibitors; AID 686978, 2013; 420,000 compounds, 15% hits; DT40 Tdp1-/- hTDP1 cells, no CPT, ATP luminescence, 48 h; further: potency means the concentration at half of the fitted maximal effect; on the % scale 0 is the no-effect control and ±100 the full control effect; nearly all actives have a fitted effect of over 55% in size
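Cells were dispensed at 400 per well, compounds added by pin tool, plates incubated ≥48 hr at 37 °C, then CellTiter-Glo added for 30 min at room temperature before luminescence reading. Line: DT40 Tdp1-/- complemented with hTDP1; camptothecin omitted.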
ClpP mod = qHTS Assay for Activators of ClpP; ATP-dependent Clp protease proteolytic subunit (Bacillus subtilis (strain 168)), P80244; purified B. subtilis ClpP, FRET peptide cleavage, 20 min; Potency, µM (top dose mostly 57.5 µM), without a hit: top-dose activity change, negative = active; 340,000 compounds, 1.9% hits; AID 651965, 2013; active means well fitted falling curve with a large enough effect; inconclusive means small, poorly fitted or top-dose-only effect; inactive means no such curve, though single readings can be large or run the other way; further: potency means the concentration at half of the fitted maximal effect; the source files actives as falling curves though it sought activators and does not explain the sign; nearly all actives have a fitted effect of over 65% in size
Target sequence (P80244 whole entry, looked up): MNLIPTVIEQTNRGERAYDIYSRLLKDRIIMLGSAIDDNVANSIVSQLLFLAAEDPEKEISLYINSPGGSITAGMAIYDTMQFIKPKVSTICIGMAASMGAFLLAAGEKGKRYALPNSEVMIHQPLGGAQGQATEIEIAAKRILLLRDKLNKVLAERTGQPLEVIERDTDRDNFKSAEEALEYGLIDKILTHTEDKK
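Buffer: 100 mM Tris/HCl pH8, 100 mM KCl, 0.05% low protease BSA, 2.5% glycerol, 0.01% Tween-20. ClpP 10 microg/mL final; 20 min RT; delta FRET normalized to ADEP and DMSO controls.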
D3 antag = antagonists of human D3 dopamine receptor. P35462. D3R cells, DiscoveRx beta-arrestin luminescence, antagonist mode; hits give low values. max response, negative = inhibition, %. 360,000 compounds, 2.5% hits. AID 652054; in the data active means max response below about -50%; inconclusive means no clear call, values can overlap the other calls; further: on the % scale 0 is the no-effect control and ±100 the full control effect
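Cells plated overnight at 1500 cells/well, then exposed to library compounds with dopamine controls for 90 minutes at 37 degrees C. DiscoveRx reagent added for 30–60 minutes at room temperature; luminescence read, quantitative HTS format.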
TDP1 cell CPT = DT40-hTDP1 cell growth loss with CPT | chicken DT40 Tdp1-/-;hTDP1 cells + 20 nM CPT, ATP luminescence, 48 h | Potency, µM (doses to about 46.2 µM), without a hit: at the highest dose activity change, negative = growth inhibition, actives largely listed as inhibitors | 420,000 compounds, 12% hits | AID 686979; further: potency means the concentration at half of the fitted maximal effect; on the % scale 0 is the no-effect control and ±100 the full control effect; nearly all actives have a fitted effect of over 55% in size
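Cell growth measured by CellTiter-Glo luminescence after a minimum 48 h, 37 C compound exposure with 20 nM CPT in Tdp1-knockout DT40 cells stably expressing hTDP1, seeded 400/well; qHTS titration format.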
* hit, by the source's call; ? = inconclusive; · = no result shown. In the library only some 21% were active in any assay of this set; here they are far more common. Unless noted, the call rests on the fitted dose curve; in most records, active means well fitted inhibition curve with a large enough effect; inconclusive means small, poorly fitted or top-dose-only effect; inactive means flat fitted curve, though single readings scatter.

SMILES	DRD3 agonist	IL1B secr inh	TDP1 cell noCPT	ClpP mod	D3 antag	TDP1 cell CPT
COc1cc(C(O)P(=O)(OCCC(C)C)c2ccc(N(C)C)cc2)cc(OC)c1OC (configuration not stated)	-5	·	?	·	-14	?
COc1ccc(/C=C/C(=O)c2ccc(O)cc2)cc1	-11	-80*	?	-4%	-2	-3%
COc1cccc(CNc2nc3nc(C)cc(C)n3n2)c1	-8	-12	-20%	20µM*	-13	-7%
Cc1ccc(NCc2nc3ccccc3n2C)c(C)c1	7	-17	?	-3%	13	?
O=C1Nc2cc(C(=O)N3CCOCC3)ccc2S/C1=C\c1ccccc1	2	-24	23µM*	-1%	-7	?
O=c1[nH]c(C2CCN(S(=O)(=O)c3ccc([N+](=O)[O-])cc3)CC2)nc2c1nnn2Cc1ccccc1	1	15	?	·	3	?
CCN(CC)c1cccc(OC2=NS(=O)(=O)c3ccccc32)c1	-5	3	16µM*	-7%	0	8.2µM*
COc1ccc(Cl)cc1NC(=O)CN(C)C(=O)c1cccc(-n2cnnn2)c1	-14	-11	0%	-2%	-25	-20%
CCOC(=O)C1=C(CN2CCN(c3ccc(Cl)cc3)CC2)NC(=O)NC1c1ccc(OC)cc1 (configuration not stated)	-18	·	26µM*	-2%	·	21µM*
COc1cccc(C2C(C(=O)OC(C)C)=C(C)N=c3s/c(=C\c4ccc(C(=O)O)cc4)c(=O)n32)c1 (configuration not stated)	-9	-7	18µM*	·	-18	-20%
O=C(N/N=C/c1ccccc1O)C1(O)c2ccccc2-c2ccccc21	-13	73	5.8µM*	-18%	-13	8.2µM*
COC(=O)[C@]12CCCCC=C1N(Cc1ccc3c(c1)OCO3)C(=O)[C@H](CC(=O)NCCCCc1ccccc1)C2	-5	-55*	?	-4%	-12	?
COc1ccc(Nc2nc(-c3cccnc3)cs2)c(OC)c1	-1	?	?	1%	9	?
COc1ccc(CCCNC(=O)C2Cc3c(-c4cccc(NC(C)=O)c4)ccnc3O2)cc1 (configuration not stated)	0	31	3.7µM*	-4%	-24	5.8µM*
COc1cc(C(C)=O)ccc1OCC(=O)NCCCn1nc(C)cc1C	1	10	?	-29%	0	0%
O=C(NC1CCCCCC1)C(=S)N1CCOCC1	8	-7	16µM*	2%	6	?
O=C(Nc1ccc(N2CCN(C(=O)c3ccco3)CC2)cc1)C(c1ccccc1)c1ccccc1	2	10	16µM*	1%	-5	21µM*
COCCNc1nc(-c2ccccc2CN(C)C)nc2ccccc12	·	·	12µM*	·	·	?
CCOC(=O)c1ccc(NC(=S)N(CCCN2CCCC2)Cc2ccco2)cc1	-17	-67*	?	-3%	15	?
CC1=C(C#N)C(C)C2=C(CC(C)(C)CC2=O)N1 (configuration not stated)	-2	-1	?	18µM*	-12	?
COc1ccc(NC(=O)c2ccc(S(=O)(=O)N3CCCCCC3)cc2)c(OC)c1	-6	-11	13µM*	·	-19	-27%
O=C(NC1CC2CCC(C1)N2Cc1ccccc1)c1cccc(F)c1 (configuration not stated)	-4	4	-26%	-1%	-117*	-12%
CC1N(C(=O)N(C)C)CCN1S(=O)(=O)c1ccccc1 (configuration not stated)	5	-1	-9%	·	-4	-5%
CCOC(=O)C1=CCN(S(=O)(=O)c2cccc(Cl)c2)C1c1ccc(C)cc1 (configuration not stated)	-7	25	?	-1%	7	-13%
Cc1ccc(-n2c(C)nnc2SCC(=O)NNC(=O)c2ccco2)cc1	-4	-8	-23%	·	-11	11%
SMILES	DRD3 agonist	IL1B secr inh	TDP1 cell noCPT	ClpP mod	D3 antag	TDP1 cell CPT
COc1cc2c(C(=O)N(C)c3cc(Cl)ccc3OC)cn(CC(C)C)c(=O)c2cc1OC	-11	·	8.2µM*	0%	·	9.2µM*
COc1cccc(C(NC(C)=O)c2nc(-c3ccc4ccccc4c3)cs2)c1 (configuration not stated)	-3	-6	?	-7%	-22	18µM*
Cc1ccc(CSc2nnc(-c3cccc(S(=O)(=O)N4CCOCC4)c3)n2C2CCCC2)cc1	-3	-55*	12µM*	-3%	-19	15µM*
CCOC(=O)c1c(S(=O)(=O)Nc2ccccc2OCC)c(C)n(C)c1C	0	21	23%	0%	7	-1%
CCOC(=O)C(CC)Sc1ncnc2sc3c(c12)CCCC3 (configuration not stated)	5	·	?	-1%	·	?
COc1ccc(-c2cc(C(F)(F)F)nc(-n3nc(C(F)(F)F)cc3C)n2)cc1	4	·	13µM*	5%	·	15µM*
COc1ccc2c(c1)c(=O)oc1cc(OCC(=O)NC3CCCCC3)ccc12	-2	?	?	8.9µM*	23	?
CCCCn1c(N)c(N(Cc2ccccc2OC)C(=O)CSCC(=O)Nc2cccc(C)c2)c(=O)[nH]c1=O	6	14	-22%	·	2	?
Cc1cc(C)cc(N2C(=O)CS(=O)(=O)C23C(=O)N(Cc2ccccc2)c2ccccc23)c1 (configuration not stated)	5	·	-30%	-1%	·	-22%
CC(=O)Oc1ccc(OC(C)=O)c(SCCCCCCl)c1	0	-63*	2.9µM*	·	-7	2.1µM*
CSC1=N/C(=C\c2ccc(F)cc2)C(=O)S1	1	17	-22%	1%	-1	1%
CCc1ccc(-c2cc(C)no2)cc1S(=O)(=O)NCCc1ccccc1	5	-13	18µM*	-4%	-3	?
COc1ccc(CCNC(=O)c2cc(COc3c(C)cccc3C)on2)c(OC)c1	0	-9	-27%	2%	8	23µM*
CCc1nnc(SCC(=O)Nc2cc(Cl)c(OC)cc2OC)c2cc3oc(C)cc3n12	5	·	?	-5%	·	?
Cc1ccc(NC(=O)CSCC(=O)Nc2cccc(S(=O)(=O)N3CCCCCC3)c2)cc1	0	-21	?	-2%	-27	21µM*
CCOC(=O)c1ccccc1NC(=O)c1cn(CC(C)C)c(=O)c2cc(OC)c(OC)cc12	7	·	?	-4%	·	-2%
Cc1ccccc1C(=O)NC(=S)Nc1ccccc1C(=O)O	-8	18	-6%	·	-4	-13%
COc1ccc(C2C=C(c3ccccc3)Nc3nc(NC(C)=O)nn32)cc1 (configuration not stated)	1	·	?	5%	·	-27%
